Laboratory results: PMC4336329 (PLoS ONE, 2015)
Among all 310,000 compounds or so, about 14,000 (4.5%) showed an effect of 50% or more. Effects have a minus sign here. The list comes from a sample in which strong results are over-represented; it also holds similar structures and randomly drawn compounds.

The compounds below were run against human ether-à-go-go-related gene (hERG) potassium channel (human, UniProt Q12809) (assay: primary screen, population patch clamp on CHO cells stably expressing hERG; higher = less effect of the substance).
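Also: peak tail current of the secondary pulse compared with the same well before compound.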

Sequence of human ether-à-go-go-related gene (hERG) potassium channel (Q12809 whole entry, looked up): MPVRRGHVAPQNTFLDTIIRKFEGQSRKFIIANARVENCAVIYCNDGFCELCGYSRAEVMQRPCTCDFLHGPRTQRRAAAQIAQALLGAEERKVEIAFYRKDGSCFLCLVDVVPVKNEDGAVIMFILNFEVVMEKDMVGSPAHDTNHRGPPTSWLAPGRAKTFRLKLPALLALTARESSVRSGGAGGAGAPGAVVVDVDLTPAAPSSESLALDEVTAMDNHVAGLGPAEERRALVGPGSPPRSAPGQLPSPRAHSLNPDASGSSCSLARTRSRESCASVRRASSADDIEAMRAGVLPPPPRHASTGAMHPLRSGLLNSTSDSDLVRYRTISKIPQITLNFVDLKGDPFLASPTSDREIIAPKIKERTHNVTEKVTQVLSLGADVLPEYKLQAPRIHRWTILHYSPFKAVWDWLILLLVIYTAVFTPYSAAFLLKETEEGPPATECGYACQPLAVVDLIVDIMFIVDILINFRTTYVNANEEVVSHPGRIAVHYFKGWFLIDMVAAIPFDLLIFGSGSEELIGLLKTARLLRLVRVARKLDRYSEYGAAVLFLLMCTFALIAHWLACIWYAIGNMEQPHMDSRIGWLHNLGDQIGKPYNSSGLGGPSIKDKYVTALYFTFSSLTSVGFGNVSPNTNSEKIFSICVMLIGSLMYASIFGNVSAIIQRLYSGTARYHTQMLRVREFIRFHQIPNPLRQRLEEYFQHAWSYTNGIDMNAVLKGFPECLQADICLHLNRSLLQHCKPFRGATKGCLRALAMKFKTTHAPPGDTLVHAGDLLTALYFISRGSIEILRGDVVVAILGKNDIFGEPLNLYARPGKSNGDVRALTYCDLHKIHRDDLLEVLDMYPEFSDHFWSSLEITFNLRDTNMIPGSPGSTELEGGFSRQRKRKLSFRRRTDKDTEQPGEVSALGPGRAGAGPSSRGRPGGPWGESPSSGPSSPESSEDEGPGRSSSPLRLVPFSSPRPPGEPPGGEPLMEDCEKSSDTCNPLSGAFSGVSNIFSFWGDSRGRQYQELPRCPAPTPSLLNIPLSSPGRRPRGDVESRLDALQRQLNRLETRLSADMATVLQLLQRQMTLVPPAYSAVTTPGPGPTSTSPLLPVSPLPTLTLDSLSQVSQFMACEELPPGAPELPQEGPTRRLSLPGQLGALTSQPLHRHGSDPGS

SMILES	hERG current change (%, negative = inhibition) at 10uM [%]
CCC(=O)N(C)CCc1cc2c(c(OC)c1/C=N/Nc1ccc(C(=O)O)cc1)OCO2	-1.63
NS(=O)(=O)c1cccc(NC(=O)COC(=O)CNC(=O)c2ccc(-c3ccccc3)cc2)c1	5.77
COc1ccc(S(=O)(=O)N2CCN(Cc3cc(OC)c(OC)cc3OC)CC2)cc1.O=C(O)C(=O)O	-11.5
CCCCC(c1nnnn1Cc1ccco1)N1CCN(C(=O)c2ccco2)CC1.Cl (stereo not drawn)	-51.8
O=C(CCC(=O)N1CCOc2ccccc21)NC1CCCCCC1	-20.8
CCOc1ccc(S(=O)(=O)NNC(=S)Nc2ccc(Br)cc2)cc1	5.35
O=C(NCCc1ccccn1)c1nc(Cn2cc(Br)cn2)no1	11.4
CCOc1ccc(-c2csc3nc[nH]c(=O)c23)cc1	14.9
O=C(C[n+]1cccc(NC(=O)c2ccccc2)c1)c1ccccc1.[Br-]	-18.1
O=C(CN1CCCCCC1)Nc1ccccc1F.O=C(O)C(=O)O	9.38
O=C(NCCN1C(=O)S/C(=C\c2ccc(F)cc2)C1=O)C1CCN(S(=O)(=O)c2cccs2)CC1	-7.1
Cc1ccnc(SCC(=O)N2CCN(c3cccc(Cl)c3)CC2)n1	-25.2
Cc1cccc(OCC(=O)Nc2ccc(C(=O)NCc3cccnc3)cc2)c1	-0.608
Cc1ccc(CNC(=O)C2CCC(=O)N(CCc3cccc(F)c3)C2)cc1 (stereo not drawn)	-38
CSc1nnc2c(n1)OC(c1ccccn1)N(C(C)=O)c1ccccc1-2 (stereo not drawn)	1.42
COC(=O)c1sccc1-n1cccc1C(=O)C(=O)N1CCOCC1	-78.3
COc1ccc(N(CC(=O)O)S(=O)(=O)c2ccc(OC)c(OC)c2)cc1	-29.6

SMILES	hERG current change (%, negative = inhibition) at 10uM [%]
CC[n+]1ccccc1/C=C/Nc1ccccc1.[I-]	-44.7
O=C(O)c1cn(Cc2ccccc2)c2ccccc2c1=O	-79.3
CCn1c(=O)cc(SCC(=O)N2CCN(C)CC2)c2ccccc21	6.22
N#Cc1ccccc1OCC(=O)NCCNC(=O)COc1ccccc1C#N	-10.1
O=C(Nc1c2c(nn1-c1ccccc1)CS(=O)(=O)C2)c1ccccc1Br	-0.51
COc1ccc(CCNC(=O)C2CCN(C(=O)c3ccc(Cl)cc3)CC2)cc1OC	2.77
COc1ccc(CNC(=O)CN2CCC(C(=O)c3ccc(OC)cc3)CC2)cc1	-58
Cc1ccc(CCN2CC(C(=O)NCCc3ccccc3)CC2=O)cc1 (stereo not drawn)	-3.16
COC(=O)c1[nH]c2ccc(Br)cc2c1NC(=O)CN1CCN(C2CCCCC2)CC1	-78.7
CN(C)C1=NC[C@H](Cc2ccccc2)N1CCCC1CCCCC1	-70.8
Cc1c(OC(=O)c2ccc([N+](=O)[O-])cc2)c2c(c[n+]1C)COC(C)(C)OC2.[I-]	9.15
Cl.Nc1nc(-c2ccc3c(c2)OCCO3)cs1	19.4
Nc1ccc(C(=O)N2CCN(S(=O)(=O)/C=C/c3ccccc3)CC2)cc1[N+](=O)[O-]	-43.9
CCOC(=O)N1CCN(C(=O)c2cc(S(=O)(=O)N3CCc4ccccc43)ccc2OC)CC1	-52.1
O=C(CSc1nnc(-c2cnccn2)n1Cc1ccco1)c1ccc2ccccc2c1	-15.4
COc1ccc(-c2cn3c(C)c(C(=O)N4CCc5ccccc5C4)sc3n2)cc1	-31.9
